Cruzain inh noDet – cruzain (T. cruzi) inhibition without detergent. P25779. 200,000 compounds, 2.3% hits. AID 1476. purified cruzain, Z-FR-AMC fluorescence, no detergent. Potency, µM, most hits filed as inhibitors; also: nearly all actives have a fitted effect of over 40% in size
Target sequence (P25779 123-467 limits assumed): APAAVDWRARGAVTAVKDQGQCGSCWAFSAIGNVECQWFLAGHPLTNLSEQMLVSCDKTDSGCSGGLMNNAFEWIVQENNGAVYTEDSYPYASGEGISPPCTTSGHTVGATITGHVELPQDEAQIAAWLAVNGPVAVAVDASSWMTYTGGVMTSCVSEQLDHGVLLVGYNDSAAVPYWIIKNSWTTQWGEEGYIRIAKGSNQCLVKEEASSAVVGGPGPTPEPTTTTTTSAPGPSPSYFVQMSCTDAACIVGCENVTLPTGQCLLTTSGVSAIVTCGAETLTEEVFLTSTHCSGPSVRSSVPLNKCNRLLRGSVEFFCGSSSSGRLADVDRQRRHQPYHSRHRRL
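Detergent-free condition (0.00005% Triton X-100) in acetate buffer pH 5.5 with DTT. 1.5 nM enzyme and compound were pre-mixed 15 min, then 2 uM Z-FR-AMC substrate added; reaction progress from fluorescence change between first and third reads (60 s).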
Cruzain inh Det – cruzain (T. cruzi) inhibition with detergent. P25779. purified cruzain, Z-FR-AMC fluorescence, 0.01% Triton. Potency, µM, most hits filed as inhibitors. 200,000 compounds, 0.43% hits; also: nearly all actives have a fitted effect of over 40% in size
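Detergent-containing arm of a paired screen for aggregation-based inhibition: 0.01% Triton X-100 present. Cruzain at 1.5 nM cleaved 2 uM Z-FR-AMC at pH 5.5 with 5 mM DTT; AMC fluorescence gain over 60 s measured activity.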
Large screens that a line does not name were inactive; ! = not active in a repeat. Sampled rows, rich in hits. Any-hit rate of the full collection: about 2.6%. Calls follow the shape of the dose curve; as a rule, active = well fitted curve in the direction sought with a large enough effect; inconclusive = small, poorly fitted or top-dose-only effect, or another doubt; inactive = no such curve, though single readings can be large; an effect the other way counts as inactive or inconclusive.

CC(C)C(C(=O)OCC(=O)c1cccc([N+](=O)[O-])c1)N1C(=O)[C@@H]2[C@H]3CC[C@H](C3)[C@@H]2C1=O (some centres not stated)	Cruzain inh noDet inconclusive, Cruzain inh Det 15.8µM
O=C(NCc1ccccc1)c1ccc2c(c1)nc1n2CCOC1	none
CC1=N/C(=C\c2ccc([N+](=O)[O-])cc2)C(=O)N1c1ccc(Cl)cc1	Cruzain inh noDet 16µM
CN(C)Cc1ccccc1-c1cncnc1NCc1cccnc1	none
COc1ccc(/C=C(\C#N)C(=O)OCC(=O)NCc2ccccc2)cc1	Cruzain inh noDet 31.6µM
CCOc1ccc(/C=N/NC(=O)Cc2csc(Nc3cccc(C(F)(F)F)c3)n2)c(OCC)c1	Cruzain inh noDet inconclusive
Cc1ccc(NC(=O)C(OC(=O)c2ccc(C=O)cc2)c2ccccc2)cc1Cl (configuration not stated)	Cruzain inh noDet 25µM
COc1cccc(-c2nc(SCc3cc(=O)c4cc(Cl)ccc4[nH]3)n[nH]2)c1	none
O=c1oc2c(F)cc(F)cc2cc1S(=O)(=O)c1ccc(F)cc1	none
CCc1cccc(CC)c1NC(=O)CCS(=O)(=O)c1ccc(Br)s1	none
CCS(=O)(=O)c1nc(S(=O)(=O)c2ccc(C)cc2)c(NCC(C)C)s1	none
CCNc1oc(-c2ccc(OC)cc2)nc1S(=O)(=O)c1ccc(Br)cc1	none
O=c1[nH]c(N/N=C/c2ccccc2Br)nnc1-c1ccccc1	Cruzain inh noDet 13µM
COc1cccc(/C=C2\SC(=O)N(CCC(=O)NNC(=O)c3ccccc3Cl)C2=O)c1	Cruzain inh noDet inconclusive
CC1CCc2c(C(=O)OCC(=O)Nc3cccc(S(=O)(=O)N4CCCCCC4)c3)csc2C1 (configuration not stated)	Cruzain inh noDet inconclusive
CCc1nnc(SCc2nc(-c3ccc(OC)cc3)oc2C)c2cc3sccc3n12	Cruzain inh noDet inconclusive
COc1ccc(CCNc2ncnc3c2nnn3C)cc1OC	none
CC[C@H]1C(c2ccccc2)=NN(c2ccccc2)[C@@H]1CO	Cruzain inh noDet inconclusive
CC(=O)Nc1ccc(NC(=O)c2ccc3c(c2)N(Cc2cccc(Cl)c2)C(=O)c2ccccc2S3(=O)=O)cc1	none
Cc1ccc(S(=O)(=O)c2cc3c(=O)n4cc(C)ccc4nc3n(CC3CCCO3)c2=N)cc1 (configuration not stated)	none
CCOc1ccccc1NC(=O)C1CCN(S(=O)(=O)c2c(C)noc2/C=C/c2ccc(C)cc2)CC1	none
CC(=O)c1ccc(N2CCN(c3nc4c(S(=O)(=O)c5ccc(C)c(C)c5)nnn4c4ccc(Cl)cc34)CC2)cc1	none
Cc1cc(C)cc(Nc2sc(C(=O)c3ccccc3)c(N)c2S(=O)(=O)c2ccccc2)c1	Cruzain inh noDet 10µM
COc1cccc([C@@H]2Oc3ccc(Br)cc3C(=O)[C@H]2OC(=O)NCCOc2ccccc2)c1	none
Cc1ccccc1NS(=O)(=O)c1ccc(Br)s1	none
Cc1nc(C)c(CCNS(=O)(=O)c2ccc(C)c(C)c2)s1	none
CC(C)(C)c1ccc(OCC(=O)NCC2(N3CCOCC3)CCCCC2)cc1	none
Oc1ccc(Nc2nc(NCC3CCCO3)c3ccccc3n2)cc1 (configuration not stated)	none
COc1ccc(C)cc1S(=O)(=O)N1CCN(c2cccc(Cl)c2)CC1	none
CCn1c2ccccc2c2cc(/C=N/NC(=O)c3cccc(C)c3)ccc21	Cruzain inh noDet 7.9µM
CCOC(=O)c1[nH]c2ccccc2c1NC(=O)c1ccccc1OC	none
Cc1cc(N2C(=O)C(O)=C(C(=O)c3ccc(C)o3)C2c2cccs2)no1 (configuration not stated)	none
CCCCC/C=C\C/C=C\C/C=C\CCCCCCC(=O)O[C@H](COCCCCCCCCCCCCCCCC)COP(=O)([O-])OCC[N+](C)(C)C	none
O=C(Nc1ccc(-c2nc3ccccc3o2)c(O)c1)c1ccccc1	none
Cc1oc2ncn(C)c(=O)c2c1C(=O)NCc1ccccc1	none
COc1ccc(-c2cc(C)nc(SCc3cccc(C(=O)O)c3)n2)cc1	none
CCN1c2ccccc2-c2nc(SCC(=O)Nc3cc(C)c(Cl)cc3OC)ncc2S1(=O)=O	Cruzain inh noDet 25µM
CCOc1ccc(-c2cn3c(n2)sc2cc(C(=O)NCCCc4ccccc4)ccc23)cc1	none
O=C(Cc1nc2ccccc2[nH]1)N/N=C/c1ccccc1	none
Cc1ccc2onc(CNC(=O)NCc3ccccc3)c2c1	none
O=Cc1ccc(CO)o1	none
c1ccc2nc3ccccc3nc2c1	none
CCCOc1ccc(NC(=O)C2CC(=O)N/C(=N/N=C(C)/C=C/c3ccc(N(C)C)cc3)S2)cc1 (configuration not stated)	Cruzain inh noDet 25µM
COc1cccc(NC(=O)CSc2nc3c([nH]c4ccccc43)c(=O)n2-c2cccc(Cl)c2)c1	none
O=C(Nc1ccc(Cl)cc1)NC1CCCCC1	none
CCOC(=O)c1ccc(CN(Cc2ccc(F)cc2)S(=O)(=O)c2ccc(F)c(C(=O)Nc3c(C)cccc3C)c2)cc1	Cruzain inh noDet inconclusive
COc1ccc(C(=O)NCC(c2ccc(N(C)C)cc2)N2CCc3ccccc32)cc1 (configuration not stated)	Cruzain inh noDet 13µM, Cruzain inh Det inconclusive
O=C(CSc1nnc(-c2cccc(S(=O)(=O)N3CCCCC3)c2)o1)c1ccc[nH]1	Cruzain inh noDet 16µM
CCOc1ccc(NC(=O)NC(CC)Cn2nnc3ccccc3c2=O)cc1 (configuration not stated)	none
COc1cc(N=c2ssnc2Cl)c(OC)cc1Cl	Cruzain inh noDet 25µM
COc1ccc(OC)c(NS(=O)(=O)Cc2ccccc2)c1	Cruzain inh noDet 32µM
Cc1[nH]n(-c2ncc(-c3ccccc3)s2)c(=O)c1C(c1ccc(Cl)cc1)C(C#N)C#N (configuration not stated)	Cruzain inh noDet 13µM, Cruzain inh Det inconclusive
COC(=O)c1cc(NC(=O)c2cccc(C(F)(F)F)c2)c(=O)oc1C/C=N/OCc1cccc(Cl)c1Cl	Cruzain inh noDet 0.79µM
COc1ccccc1[C@@H]1C(c2ccc(F)cc2)=NN(c2ccc(Br)cc2)[C@H]1C(=O)N1CCOC1=O	Cruzain inh noDet 25µM
CNC(=S)N1N=C(c2ccc(C)cc2)CC1c1ccc(Br)cc1 (configuration not stated)	Cruzain inh noDet 2.51µM
COc1cccc(Nc2nc(NCC3CCCO3)c3ccccc3n2)c1 (configuration not stated)	Cruzain inh noDet 13µM, Cruzain inh Det 14µM
O=[N+]([O-])c1ccc(Nc2nc(N/N=C\c3ccc4c(c3)OCO4)nc(N3CCCCC3)n2)cc1	Cruzain inh noDet 7.94µM
COc1ccc2c(c1)O[C@@H](c1cccc(C(F)(F)F)c1)[C@H](OC(=O)NS(=O)(=O)c1ccc(F)cc1)C2=O	none
CC(=O)Nc1ccc(-c2cc(-c3ccc(NC(C)=O)cc3)nc(-c3ccc(NC(C)=O)cc3)n2)cc1	Cruzain inh noDet 32µM, Cruzain inh Det inconclusive
CCOc1ccc(NC(=O)CSc2cn(CC(=O)N3CCCCCC3)c3ccccc23)cc1	none
Cc1n[nH]c(=S)n1/N=C/c1ccccc1OCc1ccc(Cl)cc1Cl	Cruzain inh noDet 16µM
COc1ccc(S(=O)(=O)Nc2ccc3oc4c(c3c2)CCCC4)cc1	Cruzain inh noDet inconclusive
O=C(Nc1nc2c(ccc3ccccc32)s1)c1ccco1	none
CCOC(=O)c1c(C)[nH]c(C2=NNC(=Nc3cccc(Cl)c3)SC2)c1C	Cruzain inh noDet 16µM
Cc1ccc2oc(C(=O)Nc3c(C(=O)Nc4cccc(Cl)c4)oc4ccccc34)cc(=O)c2c1	none

Source: PubChem BioAssay
